According to PubChem BioAssay AID1159580 (chemical genetic matrix, 2015):
Among all 5,500 compounds or so, about 2,000 (36%) were called active. Roughly 18% stayed inconclusive and do not appear here. Rule as the data show it: active = normalized growth mostly below about 0.91 (no sharp cut-off); inconclusive = no clear call, values can overlap the other calls; inactive = mostly above about 0.92. This is one part of the list.

Assay: chemical genetic growth profiling, strain panel (AID 1159580);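 also: tested at 20 µM; growth read once vehicle control cultures reached saturation at 30 °C; 1 = growth at the plate median or of vehicle wells; lower values mean less growth of the strain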
Settings: S. cerevisiae deletion strains, growth OD

Measured: normalized growth

CS/C(N)=N\N=C/c1c(F)cccc1Cl
inactive: locus YAL013W, strain DEP1, stronger effect = lower value 0.998 | locus YBR229C, strain ROT2, stronger effect = lower value 0.992 | locus YCL061C, strain MRC1, stronger effect = lower value 0.996 | locus YDL101C, strain DUN1, stronger effect = lower value 1 | locus YDR150W, strain NUM1, stronger effect = lower value 0.995 | locus YEL061C, strain CIN8, stronger effect = lower value 1 | locus YGR078C, strain PAC10, stronger effect = lower value 1.01 | locus YHR030C, strain SLT2, stronger effect = lower value 0.988 | locus YHR087W, strain rtc3, stronger effect = lower value 0.979 | locus YJL187C, strain SWE1, stronger effect = lower value 0.986 | locus YJR043C, strain POL32, stronger effect = lower value 0.992 | locus YJR075W, strain HOC1, stronger effect = lower value 0.991 | locus YLR039C, strain RIC1, stronger effect = lower value 1.1 | locus YLR058C, strain SHM2 (second series), stronger effect = lower value 0.998 | locus YLR085C, strain ARP6, stronger effect = lower value 1.08 | locus YLR262C, strain YPT6, stronger effect = lower value 1.03 | locus YML094W, strain GIM5, stronger effect = lower value 0.993 | locus YMR219W, strain ESC1, stronger effect = lower value 0.995 | locus YMR263W, strain SAP30, stronger effect = lower value 1.02 | locus YNL153C, strain GIM3, stronger effect = lower value 0.998 | locus YNL298W, strain CLA4 (second series), stronger effect = lower value 1.05 | locus YNL322C, strain KRE1, stronger effect = lower value 1 | locus YNR030W, strain Alg12, stronger effect = lower value 1.05 | locus YPL055C, strain LGE1, stronger effect = lower value 1 | locus YPL241C, strain CIN2, stronger effect = lower value 0.988 | locus YPR135W, strain CTF4, stronger effect = lower value 1.03
